From PubChem BioAssay AID1159580 (chemical genetic matrix, 2015)
About 2,000 (36%) of roughly 5,500 compounds were called active. Roughly 18% stayed inconclusive and do not appear here. Cut-off read from the data, not from the text of the source: active = normalized growth mostly below about 0.91 (no sharp cut-off); inconclusive = no clear call, values can overlap the other calls; inactive = mostly above about 0.92. Some of the results follow.

Test: chemical genetic growth profiling, strain panel (AID 1159580);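 note: tested at 20 µM; growth read once vehicle control cultures reached saturation at 30 °C; 1 = growth at the plate median or of vehicle wells; lower values mean less growth of the strain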
Conditions: S. cerevisiae deletion strains, growth OD

Measured: normalized growth

CC(=O)CSc1nnc(-c2ccc(C(C)(C)C)cc2)n1-c1ccc(Cl)cc1
inactive: locus YAR019C, strain CDC15, hits give low values 0.982 | locus YBL105C, strain PKC1, hits give low values 0.974 | locus YBR135W, strain CKS1, hits give low values 0.973 | locus YBR136W, strain MEC1, hits give low values 0.987 | locus YBR160W, strain CDC28, hits give low values 0.976 | locus YDL017W, strain CDC7, hits give low values 0.983 | locus YDL028C, strain MPS1, hits give low values 0.976 | locus YDL101C, strain DUN1, hits give low values 0.974 | locus YDL108W, strain KIN28, hits give low values 0.982 | locus YDL132W, strain cdc53, hits give low values 0.972 | locus YDL214C, strain PRR2, hits give low values 0.959 | locus YDR052C, strain DBF4, hits give low values 0.986 | locus YDR054C, strain cdc34, hits give low values 0.971 | locus YDR226W, strain ADK1, hits give low values 0.973 | locus YDR477W, strain SNF1, hits give low values 0.958 | locus YER123W, strain YCK3, hits give low values 0.953 | locus YER133W, strain GLC7, hits give low values 0.969 | locus YFL009W, strain cdc4, hits give low values 0.977 | locus YFL029C, strain CAK1, hits give low values 0.987 | locus YFR003C, strain YPI1, hits give low values 0.984 | locus YFR019W, strain FAB1, hits give low values 1 | locus YFR028C, strain CDC14, hits give low values 0.977 | locus YGR040W, strain KSS1, hits give low values 0.965 | locus YGR052W, strain FMP48, hits give low values 1.02 | locus YGR092W, strain DBF2, hits give low values 0.987 | locus YHR079C, strain IRE1, hits give low values 0.99 | locus YHR082C, strain KSP1, hits give low values 1.04 | locus YHR205W, strain SCH9, hits give low values 0.976 | locus YIL147C, strain SLN1, hits give low values 0.983 | locus YJL095W, strain BCK1, hits give low values 0.926 | locus YJL128C, strain PBS2, hits give low values 0.927 | locus YJL157C, strain FAR1, hits give low values 0.986 | locus YJR016C, strain ILV3, hits give low values 0.982 | locus YJR066W, strain TOR1 (second series), hits give low values 0.984 | locus YJR066W, strain TOR1, hits give low values 0.972 | locus YKL048C, strain ELM1, hits give low values 0.969 | locus YKL067W, strain YNK1, hits give low values 0.947 | locus YKL101W, strain HSL1, hits give low values 0.973 | locus YKL193C, strain SDS22, hits give low values 0.981 | locus YKL203C, strain TOR2, hits give low values 1.05 | locus YLR113W, strain HOG1, hits give low values 0.914 | locus YLR133W, strain CKI1, hits give low values 0.99 | locus YLR403W, strain SFP1, hits give low values 0.984 | locus YML070W, strain DAK1, hits give low values 0.97 | locus YMR001C, strain CDC5, hits give low values 0.985 | locus YMR205C, strain PFK2 (second series), hits give low values 0.97 | locus YMR277W, strain FCP1, hits give low values 0.978 | locus YNL006W, strain LST8, hits give low values 0.98 | locus YNL020C, strain ARK1, hits give low values 0.999 | locus YNL161W, strain CBK1, hits give low values 0.984 | locus YNL183C, strain NPR1, hits give low values 1.01 | locus YNL207W, strain RIO2, hits give low values 0.988 | locus YNL222W, strain SSU72, hits give low values 0.97 | locus YNL307C, strain MCK1 (second series), hits give low values 0.996 | locus YOL078W, strain AVO1, hits give low values 0.984 | locus YOL136C, strain PFK27, hits give low values 0.983 | locus YOR061W, strain CKA2, hits give low values 0.976 | locus YOR119C, strain RIO1, hits give low values 0.98 | locus YOR231W, strain MKK1, hits give low values 0.97 | locus YOR329C, strain SCD5, hits give low values 0.977 | locus YPL031C, strain PHO85, hits give low values 0.953 | locus YPL153C, strain RAD53, hits give low values 0.972 | locus YPL204W, strain HRR25, hits give low values 0.958 | locus YPL209C, strain IPL1, hits give low values 0.984 | locus YPL256C, strain CLN2, hits give low values 0.918 | locus YPR025C, strain CCL1, hits give low values 0.976 | locus YPR106W, strain ISR1, hits give low values 0.974 | locus YPR111W, strain DBF20, hits give low values 0.965 | strain NNK1, hits give low values 0.997 | strain TSCII, hits give low values 0.99
active: locus YHR030C, strain SLT2, hits give low values 0.797
